This is a sample that favours compounds with a hit; in the whole collection about 0.83% have one here.
Menin-MLL FL inh: inhibitors of human menin-MLL interaction, wild-type MLL peptide. Fluorescence polarization, fluorescein-MLL peptide displacement from menin. FP activity change, % at 61.4 µM. 290,000 tested, under 10 active; active = well fitted curve in the direction sought with a large enough effect in the polarisation, not every such curve was filed as active; inconclusive = small, poorly fitted or top-dose-only effect, or effect the other way, or a change in a side signal; inactive = no such curve, though single readings can be large or run the other way; the % refers to the polarisation
CtBP-E1A inh: CtBP/E1A binding inhibition; AlphaScreen GST-E1A/His-CtBP binding, 1536-well; hits give low values; activity change, % (test concentration not listed); 340,000 tested, 0.49% active; AID 651724
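AlphaScreen with 125 nM GST-E1A and 125 nM His-CtBP (5X stocks) in Tris pH 8.0, 300 mM NaCl, BSA, Tween 20, TCEP. Compounds preincubated 2 h at 37 deg C, then glutathione donor/nickel acceptor beads added for 1 h at 37 deg C in dark.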
Six1-Eya2 blk: inhibitors of human Six1/Eya2 interaction | Q15475+O00167 | AlphaScreen GST-Six1/His-Eya2 binding, biochemical; hits give low values | activity change, % (concentration not given with the values) | 360,000 tested, 0.56% active | AID 651725
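AlphaScreen with GST-Six1 and His-Eya2 (5X mix: 250 nM and 500 nM), glutathione donor and nickel acceptor beads; buffer 50 mM Tris pH 8.0, 300 mM NaCl, 1 mM TCEP; 1 h at 37 C in the dark.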
MLL CXXC-DNA inh: inhibitors of human MLL CXXC domain-DNA interaction; 290,000 tested, 0.037% active; Potency, µM (highest dose often 115 µM), hits mostly inhibitors; MLL-CXXC / FITC-HOXA9 DNA fluorescence polarization; active = well fitted inhibition curve with a large enough effect in the polarisation, with a control signal flat, not every such curve was filed as active; inconclusive = small, poorly fitted or top-dose-only effect, or effect the other way, or a change in a side signal; inactive = no such curve, though single readings can be large or run the other way; the % refers to the polarisation
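Fluorescence polarization: 7 uM MLL-CXXC (stock) preincubated 5 min with compounds, then 50 nM fluorescein-HOX-A9 DNA (stock) added; 30 min ambient. Buffer 50 mM Tris-HCl pH 7.5, 50 mM NaCl, 1 mM DTT, 0.05% BSA.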
GLS inhibitor: inhibitors of human glutaminase (GLS); O94925; GLS enzymatic activity, qHTS titration; Potency, µM (highest dose often 45.5 µM), actives largely listed as inhibitors; 410,000 tested, 0.21% active; AID 624170; active = well fitted inhibition curve with a large enough effect; inconclusive = small, poorly fitted or top-dose-only effect, or another doubt; inactive = no such curve, though single readings can be large or run the other way
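Coupled fluorescence readout: glutamate oxidase/HRP/Amplex Red detect glutamate formed by hKGA from L-glutamine (1 mM solution added). Buffer 45 mM KH2PO4 pH 8.2, 0.02% Tween-20; reads at t0 and 30 min RT.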
Menin-MLL TR inh: menin-MLL binding inhibition, Texas Red mutant peptide. 270,000 tested, 0.23% active. Menin + Texas Red MLL mutant peptide, fluorescence polarization. Potency, µM (top dose mostly 61.6 µM), usual class: inhibitors. O00255. AID 1768; active = well fitted inhibition curve with a large enough effect in the polarisation, with a control signal flat, not every such curve was filed as active; inconclusive = small, poorly fitted or top-dose-only effect, or effect the other way, or a change in a side signal; inactive = no such curve, though single readings can be large or run the other way; the % refers to the polarisation
Numbers stand for hits; . = inactive; ? = inconclusive; / = not tested or not shown. Cut-off read from the data, not from the text of the source, unless noted: active = activity change below about -65%; inconclusive = mostly about -30% to -63%; inactive = weaker than that.

SMILES	Menin-MLL FL inh	CtBP-E1A inh	Six1-Eya2 blk	MLL CXXC-DNA inh	GLS inhibitor	Menin-MLL TR inh
O=C(CNC(=O)c1ccncc1)N/N=C/c1cc(Br)ccc1O	.	-66.4	?	.	.	.
CC[C@H](C)[C@H](N)C(=O)N[C@@H](CCCNC(=N)N)C(=O)N[C@@H](CCC(N)=O)C(=O)NCC(=O)N1CCC[C@H]1C(=O)N[C@@H](CCCCN)C(=O)N[C@@H](CCC(=O)O)C(=O)N1CCC[C@H]1C(=O)N[C@@H](Cc1ccccc1)C(=O)N[C@@H](CCCNC(=N)N)C(=O)N[C@@H](CC(=O)O)C(=O)N[C@@H](Cc1ccc(O)cc1)C(=O)N[C@H](C(=O)N[C@@H](CC(=O)O)C(=O)N[C@@H](CCCNC(=N)N)C(=O)N[C@@H](Cc1ccccc1)C(=O)N[C@@H](Cc1ccc(O)cc1)C(=O)N[C@@H](CCCCN)C(=O)N[C@H](C(=O)N[C@@H](CC(C)C)C(=O)O)[C@@H](C)O)C(C)C	.	/	/	/	/	.
O=S(=O)(Nc1cccc(-c2cn3cccnc3n2)c1)c1ccc(-c2ccccc2)cc1	.	?	?	.	.	?
O=C(CSc1ccc2nnc(-c3cccnc3)n2n1)Nc1ccc(F)cc1F	/	-69	?	.	.	/
CCC1(c2cnc[nH]2)Cc2ccccc2C1	/	/	/	/	.	/
CN(C)c1ccc(C=NC(CO)C(O)c2ccc([N+](=O)[O-])cc2)cc1 (centres undefined)	.	.	.	.	.	/
O=C(/C=C/c1ccc(I)cc1)c1ccc(B(O)O)cc1	.	/	/	/	/	.
O=C(/C=C/c1ccc([N+](=O)[O-])cc1)OCC(=O)N1CCCC1	/	-68.4	.	/	.	/
O=C(N/N=C/c1cc(Cl)ccc1O)c1ccccc1Br	.	-90	-70	.	.	?
CC1C(=O)C(=O)C=CN1C (centres undefined)	.	/	/	.	.	.
COc1ccc(-c2c(C)[nH]n3c(=O)c(Cc4ccccc4)c(C)nc23)cc1	.	-70.9	-67.1	.	.	.
CCCCCCCCCCCCCCOS(=O)(=O)O	.	/	/	/	/	.
COc1ccc(/C=C/C(=O)NC(=S)Nc2ccc(S(=O)(=O)Nc3cc(C)on3)cc2)cc1	.	.	.	.	.	?
C=NC(C(=O)NC1C(=O)N2C1SC(C)(C)C2C(=O)O)c1ccccc1 (centres undefined)	.	/	/	.	28µM	.
O=C(N/N=C/C(Br)=C/c1ccccc1)c1ccccc1[N+](=O)[O-]	.	-92	.	.	.	.
CC1(CC(=O)N/N=C/c2cc(Br)c(O)cc2O)OCCO1	.	?	?	.	10µM	.
CCOc1cccc(/C=N/NC(=O)c2cccnc2)c1O	.	/	?	.	.	.
CCS(=O)(=O)Nc1cccc(-c2ccc3nnc(-c4cccnc4)n3n2)c1	.	-85	-67	?	.	?
CCCOc1ccc(-c2cccc(NS(=O)(=O)c3cc(OC)ccc3OC)c2)nn1	/	/	/	/	.	/
COc1ccccc1N1CCN(C(=O)CCS(=O)(=O)c2cc(Br)cc3c2N(C(=O)C2CC2)CC3)CC1	/	/	/	/	.	/
COc1ccccc1/C=C/C=N/n1c(-c2ccccn2)n[nH]c1=S	.	/	-67	.	.	/
O=[N+]([O-])c1ccc(/C=N/NC2=NS(=O)(=O)c3ccccc32)cc1	.	.	.	.	.	.
COc1ccc(N=C2S/C(=C\c3ccc(N4CCOCC4)o3)C(=O)N2CCc2c[nH]c3ccccc23)cc1	?	/	/	.	/	?
O=c1c2c([N+](=O)[O-])cc([N+](=O)[O-])cc2sn1Cc1ccccc1	?	.	.	.	1.78µM	?
Cc1nc(S/C(=C\c2ccc(-c3ccc(C(=O)O)c(Cl)c3)o2)C(=O)O)n[nH]1	?	/	?	.	16µM	/
SMILES	Menin-MLL FL inh	CtBP-E1A inh	Six1-Eya2 blk	MLL CXXC-DNA inh	GLS inhibitor	Menin-MLL TR inh
Cn1c(=O)c2cc(S(=O)(=O)NCCC(=O)NCc3ccccc3Cl)ccc2n(C)c1=O	.	-81	-69	.	.	.
CN(C)c1ccc(N=Nc2ccccc2C(=O)OCC(=O)N(C)c2ccccc2)cc1	.	-66.1	-67.3	.	.	.
O=[N+]([O-])c1ccc(O)c(/C=N/Nc2ccc(Cl)nn2)c1	.	-90.8	-81.6	.	.	.
O=c1[nH]c2sc3c(c2c2nncn12)CCCC3	.	-83	-79	.	.	.
Cc1nc(-c2cnn(-c3ccccc3)c2)c2cc(C)oc2n1	.	-88	-87	.	.	.
CCOC(=O)CN1C(=O)C(O)(CC(=O)c2cc(OC)ccc2OC)c2ccccc21 (centres undefined)	/	/	/	/	.	/
C#CCC(Cc1cnc2nc(N)nc(N)c2n1)c1ccc(C(=O)N[C@@H](CCC(=O)O)C(=O)O)cc1 (some centres undefined)	/	/	/	/	.	/
Cc1cc(C)n2c(Nc3ccc4c(c3)OCCO4)c(-c3ccccn3)nc2n1	/	?	-89	/	.	/
CCOc1ccc(NC(=O)c2sc3nc4c(c(-c5ccc(OC)cc5)c3c2N)C(=O)CC(C)(C)C4)cc1	/	/	/	/	.	/
COc1cc(/C=C(\C#N)c2ccccn2)cc(OC)c1O	?	.	.	?	.	/
Cc1ccc(OCC(=O)Nc2ccc(C(=O)OCc3cc(=O)n4ccsc4n3)cc2)cc1C	/	/	/	/	.	/
Cc1ccc(S(=O)(=O)NCCn2c(C)cc3ccccc32)cc1	.	/	/	.	/	28.2µM
O=C(OCC(COC(=O)c1cccnc1)(COC(=O)c1cccnc1)COC(=O)c1cccnc1)c1cccnc1	/	/	/	/	.	/
CC(C)c1onc(-c2c(Cl)cccc2Cl)c1COc1ccc(/C=C/c2cccc(C(=O)O)c2)c(Cl)c1	.	/	/	/	/	?
O=C(N/N=C(\c1ccccc1)c1ccccn1)c1cccc([N+](=O)[O-])c1	.	/	-91	.	.	?
Cn1cnc(S(=O)(=O)N2CCC(C(=O)Nc3ccc(OC(F)(F)F)cc3)CC2)c1	/	/	/	/	.	/
O=C(CCc1ccccc1O)N/N=C/c1ccc(Sc2cccc3cccnc23)o1	.	-92	-88	.	.	.
O=C1C2C3C=CC(CC3)C2C(=O)N1/N=C/c1ccc(O)c(O)c1 (centres undefined)	.	.	.	.	.	.
Cc1cc(F)ccc1S(=O)(=O)Nc1ccccc1C(=O)Nc1ncn[nH]1	.	.	.	.	.	.
CC[C@H](C)[C@H](NC(=O)[C@H](CO)NC(=O)[C@H](CC(C)C)NC(=O)[C@H](CO)NC(=O)[C@@H]1CCCN1C(=O)[C@H](CC(N)=O)NC(=O)[C@@H](N)CC(=O)O)C(=O)N[C@@H](CC(=O)O)C(=O)N[C@@H](CC(C)C)C(=O)N[C@H](C(=O)N[C@@H](Cc1ccccc1)C(=O)N[C@@H](Cc1cnc[nH]1)C(=O)N[C@@H](CC(C)C)C(=O)N[C@@H](CC(C)C)C(=O)N[C@@H](CCCNC(=N)N)C(=O)N[C@H](C(=O)N[C@@H](CC(C)C)C(=O)N[C@@H](CC(C)C)C(=O)N[C@@H](CCC(=O)O)C(=O)N[C@@H](CC(C)C)C(=O)N[C@@H](C)C(=O)N[C@@H](CCCNC(=N)N)C(=O)N[C@H](C(=O)N[C@@H](CCC(N)=O)C(=O)N[C@@H](CO)C(=O)N[C@@H](CCC(N)=O)C(=O)N[C@@H](CCCNC(=N)N)C(=O)N[C@@H](CCC(=O)O)C(=O)N[C@@H](CCCNC(=N)N)C(=O)N[C@@H](C)C(=O)N[C@@H](CCC(=O)O)C(=O)N[C@@H](CCC(N)=O)C(=O)N[C@@H](CC(N)=O)C(=O)N[C@@H](CCCNC(=N)N)C(=O)N[C@H](C(=O)N[C@H](C(=O)N[C@@H](Cc1ccccc1)C(=O)N[C@@H](CC(=O)O)C(=O)N[C@@H](CO)C(=O)N[C@H](C(N)=O)C(C)C)[C@@H](C)CC)[C@@H](C)CC)[C@@H](C)O)[C@@H](C)O)[C@@H](C)O	.	/	/	/	/	.
O=C(CSc1ccc(-c2ccccn2)nn1)NCc1ccc(F)cc1	.	-66	-81	.	.	.
CCN(CC)c1ccc(/C=C2/C(=O)ON=C2C)cc1	?	.	.	.	.	.
O=C(CN1CC(=O)Oc2ccccc21)OCC(=O)c1ccc(F)cc1	.	?	-75	.	?	.
O=C1C2C3c4ccccc4C(c4ccccc43)[C@@H]2C(=O)N1c1nc(-c2ccccc2)cs1 (some centres undefined)	.	.	.	.	.	?
Nc1c(S(=O)(=O)O)cc(NC(=O)c2ccccc2)c2c1C(=O)c1ccccc1C2=O	.	/	-71	.	?	?
SMILES	Menin-MLL FL inh	CtBP-E1A inh	Six1-Eya2 blk	MLL CXXC-DNA inh	GLS inhibitor	Menin-MLL TR inh
C/C(=N\NC(=O)c1ccc(F)cc1)c1ccccn1	.	/	-92	.	.	.
COc1ccc(OC)c(/C=C/C(=O)Oc2ccc(C(C)=O)cc2)c1	.	-88	.	.	.	.
Cn1c(NCCO)nc2c1c(=O)n(Cc1ccccc1Cl)c(=O)n2C	/	/	/	/	5µM	/
CC(C)c1nc(SCC(=O)Nc2ccc(C(=O)O)cc2)c2c3c(sc2n1)CCCC3	.	.	-83	.	.	.
Cc1nnsc1C(=O)N/N=C/c1ccc2ccccc2c1O	?	-71	-87	?	.	?
Cc1ccc(/C=N/Nc2nc3ccccc3s2)o1	.	.	?	.	8.91µM	?
CC1=NCCN1S(=O)(=O)c1ccccc1[N+](=O)[O-]	.	/	-93.1	.	.	.
